Experimental data from PubChem BioAssay AID1273 (Columbia University Molecular Screening Center, 2008).
Hit rate of the full screen: of about 130,000 compounds, about 1,200 (0.92%) were called active.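 Rule for the calls: active = inhibition above the mean plus 3 SD, with well images judged a real hit on visual review (cut at about 60% in these data, passing the limit was not always enough); inconclusive = inhibition over the cutoff but images rejected on review; inactive = inhibition not above the cutoff.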 For the sample, actives were picked, then their nearest neighbours and some compounds at random.

Test: inhibitors of insulin promoter-driven GFP, primary screen, imaging, TRM-6 cells (human fetal islet line), eGFP reporter, cell count (AID 1273;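 for normalized cell count: cells exposed to compound for 48 h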)
Conditions: at 2 µM; inhibition: stronger effect = higher value; normalized cell count: measured here: cell count, toxicity
In the case of CCN(CC)C(=O)c1ccc(NC(=O)c2cc(-n3cnnc3)ccc2Cl)cc1, the inhibition is reported as 86.7% (active) and the normalized cell count is reported as 44.7%. In the case of COP(=O)(OC)C(NC(=O)c1ccc(C)cc1)C(Cl)(Cl)Cl (stereo not given), the inhibition is reported as 78.6% (active) and the normalized cell count is reported as 102%. With Cc1ccc(-c2nn(CCC#N)cc2C(=O)O)cc1C the inhibition was -30% (inactive) and the normalized cell count was 85.1%. For CCOP(=O)(OCC)C(NC(=O)c1ccc(C)cc1)C(Cl)(Cl)Cl (stereo not given), the inhibition was -37.5% (inactive) and the normalized cell count was 107%. With O=C(OCCN1CCOCC1)C1(c2ccccc2)CCCC1 the inhibition was -36.4% (inactive) and the normalized cell count was 95.2%. For CC(c1ccccc1)(c1ccccc1)c1ccncc1, the inhibition was 27.3% (inactive) and the normalized cell count was 109%. With C=CCN(CC=C)C(=O)Nc1ccc(OCC)cc1 the inhibition was 36.8% (inactive) and the normalized cell count was 88.5%. In the case of CC(=O)c1ccc(OC(NC(=O)Cc2ccccc2)C(Cl)(Cl)Cl)cc1 (stereo not given), the inhibition is reported as -6.45% (inactive) and the normalized cell count is reported as 137%. For CN(C)P(=S)(Nc1ccccc1)C(Cl)(Cl)Cl (stereo not given), the inhibition was 26.7% (inactive) and the normalized cell count was 29.6%. For Cc1ccsc1C(=O)C1CCCN(Cc2ccc(O)cc2)C1 (stereo not given), the inhibition was 11.1% (inactive) and the normalized cell count was 139%.
